Experimental data as given in PubChem BioAssay (NCATS).
Records with an inconclusive call do not appear. Unmarked numbers belong to inactive results. The source made the active and inactive calls. Calls come from the whole dose curve; as a rule, active = well fitted cell-killing curve with a large enough effect; inconclusive = small, poorly fitted or top-dose-only effect; inactive = no such curve, though single readings can be large or run the other way.

assay: qHTS of pediatric cancer cell lines to identify multiple opportunities for drug repurposing: Primary screen for SJ-GBM2 cells (AID 1347091); details: SJ-GBM2 viability, CellTiter-Glo luminescence, 48 h; series mostly up to 46 µM; activity change, negative = cytotoxic: at the top concentration
Text: Drug repurposing or repositioning has been offered as a strategy for drug development in oncology programs. This approach has special potential for childhood cancers and other rare or orphan diseases, where the expected return on new drug development has been a disincentive to pharmaceuticals.
In this project we exploit the poly-pharmacology of drugs to discover new indications via phenotypic screening of a panel of 19 well-characterized cell lines derived from solid tumors seen in children and adolescents. The goal is to identify approved drugs with previously unrecognized anticancer properties that has the potential to reveal new mechanisms and biological processes involved in carcinogenesis or drug resistance. We employed a titration-based paradigm (quantitative high-throughput screening or qHTS), where all compounds were tested at multiple concentrations for their effect on cell viability. Concentration-response curves (CRCs) were derived directly from the primary screen, and both potency and efficacy values were used to identify compounds with robust bioactivity profiles. We screened the NIH Chemical Genomics Center (NCGC) Pharmaceutical Collection (NPC) and Mechanism Interrogation Plate (MIPE) small molecule collections of approved and investigational compounds against these cell lines; and measured metabolically active cells after 48 hours of compound treatment as a proxy for cell viability.
Assay Submitter: Nathalia J. Martinez, National Center for Advancing Translational Sciences, National Institutes of Health, Rockville, MD, USA; email: natalia.martinez@nih.gov
[1] Shen, M et al. Quantitative high-throughput phenotypic screening of pediatric cancer cell lines identifies multiple opportunities for drug repurposing. Oncotarget 2017 Dec 19;9(4):4758-4772. PMID 29435139.
The cells were obtained from University of North Carolina (UNC), Pediatric Preclinical Testing Program (PPT), and Coriell Institute (CI).
qHTS cell viability assay:
Cells were assayed in growth media at a density of 500-1,000 cells/well. Five microliters of cells were dispensed into 1,536-well, white, solid-bottom, TC-treated plates (Greiner Bio One) using a multidrop dispenser and incubated at 37 degrees C, 5% CO2, under a humidified atmosphere for 5 hours. Twenty-three nanoliters of compounds and controls (neutral control DMSO or positive control bortezomib at final concentration of 2.3 µM) were subsequently transferred by Kalypsys pintool. For primary screens, the MIPE collection was tested at 11-point dilutions (final concentrations range from 0.78 nM to 46 µM) and the NPC collection at 8-point dilutions (final concentrations range from 0.59 nM to 46 µM). Compounds tested in follow-up screens were assayed at 11-point dilutions. Cells were incubated for 48 hours, followed by addition of 3 uL of CellTiter-Glo (Promega). After a 15 min incubation at room temperature, samples were analyzed for luminescence intensity using a ViewLux High-throughput CCD imager equipped with clear filters.
Potency is the fitted concentration of half-maximal effect.

**Q.** With C[C@]12CC[C@@H]3c4ccc(O)cc4CC[C@H]3[C@H]1CC[C@H]2O as the compound, how does the Potency read?
**A.** 16.6 µM (active)

**Q.** With NC(=O)Nc1cc(-c2ccc(CN3CCOCC3)cc2)sc1C(N)=O as the compound, how does the Potency read?
**A.** 0.059 µM (active)

**Q.** For CC[C@H](CC[C@@H](C)[C@H]1CC[C@H]2[C@@H]3CC=C4C[C@@H](O)CC[C@]4(C)[C@@H]3CC[C@]12C)C(C)C, which “activity change, negative = cytotoxic” value is on record?
**A.** 15.2%

**Q.** For CC(=O)C1=C(O)C=C2Oc3c(C(C)=O)c(O)c(C)c(O)c3C2(C)C1=O (stereo not given), which Potency is on record?
**A.** 2.35 µM (active)

**Q.** Which Potency does the source give for CC(C)c1cnn2c(NCc3ccccc3)cc(NCCCCCCN)nc12 here?
**A.** 16.6 µM (active)

**Q.** Which Potency does the source give for C[C@@H](Oc1ccc2[nH]nc(C=Cc3cnn(CCO)c3)c2c1)c1c(Cl)cncc1Cl here?
**A.** 0.418 µM (active)

**Q.** Which “activity change, negative = cytotoxic” value does the source give for COc1ccc(CCC(=O)c2c(O)cc(O[C@@H]3O[C@H](CO)[C@@H](O)[C@H](O)[C@@H]3O[C@@H]3O[C@@H](C)[C@H](O)[C@@H](O)[C@@H]3O)cc2O)cc1O here?
**A.** 23.7%

**Q.** With CC(C)(N)c1ccc(-c2nc3ccccc3nc2-c2ccccc2)cc1 as the compound, how does the Potency read?
**A.** 23.5 µM (active)

**Q.** Which “activity change, negative = cytotoxic” value does the source give for C[C@H](O)[C@@H]1C(=O)N2C(C(=O)O)=C(S[C@@H]3CN[C@H](CNS(N)(=O)=O)C3)[C@@H](C)[C@@H]12 here?
**A.** 16.7%

**Q.** With C[C@@H](Cc1cc2c(c(C(N)=O)c1)N(CCCO)CC2)NCCOc1ccccc1OCC(F)(F)F as the compound, how does the “activity change, negative = cytotoxic” value read?
**A.** 0.801%

**Q.** With Oc1ccc(-c2ccc(-c3cc(Nc4cccc(CNC5CC5)c4)n[nH]3)cc2)c(O)c1 as the compound, how does the Potency read?
**A.** 1.48 µM (active)

**Q.** With COc1cc(C=CC(=O)CC(=O)C=Cc2ccc(O)c(OC)c2)ccc1O as the compound, how does the Potency read?
**A.** 30.3 µM (active)

**Q.** For CC(=O)[C@]1(O)Cc2c(O)c3c(c(O)c2[C@@H](O[C@H]2C[C@H](N)[C@@H](O)[C@H](C)O2)C1)C(=O)c1ccccc1C3=O, which Potency is on record?
**A.** 0.0833 µM (active)

**Q.** For Cc1ccc(O)c(C(CCN(C(C)C)C(C)C)c2ccccc2)c1 (stereo not given), which “activity change, negative = cytotoxic” value is on record?
**A.** 5.9%

**Q.** With CC(=O)N1CCN(c2ccc(OCc3nn(C)c(C)c3-c3cccc4c(CCCOc5cccc6ccccc56)c(C(=O)O)n(Cc5cccnc5)c34)cc2)CC1 as the compound, how does the Potency read?
**A.** 1.05 µM (active)

**Q.** For CO[C@@H]1[C@@H](O)[C@H](O)[C@@H](n2c3c(Cl)cccc3c3c4c(c5c6cccc(Cl)c6[nH]c5c32)C(=O)NC4=O)O[C@@H]1CO, which Potency is on record?
**A.** 0.166 µM (active)

**Q.** Which Potency does the source give for CC(=O)O[C@]1(C(C)=O)CC[C@H]2[C@@H]3C=C(C)C4=CC(=O)CC[C@]4(C)[C@@H]3CC[C@@]21C here?
**A.** 14.8 µM (active)

**Q.** Which Potency does the source give for CN(C)CCN1C(=O)c2cccc3cc(N)cc(c23)C1=O here?
**A.** 14.8 µM (active)

**Q.** For Cc1[nH]c(C=C2C(=O)Nc3ccccc32)c(C)c1CCC(=O)O, which Potency is on record?
**A.** 0.935 µM (active)

**Q.** Which “activity change, negative = cytotoxic” value does the source give for O=C(C[C@@H]1CC=CCCC(=O)O[C@H](c2ccccc2)CNC1=O)NCc1ccc(Cl)cc1 here?
**A.** -1.07%

**Q.** For C=CC(=O)N1CCc2ccc(-n3c(=O)ccc4cnc5ccc(-c6cnn(C)c6)cc5c43)cc21, which Potency is on record?
**A.** 5.9 µM (active)

**Q.** For CC(=O)NC(CS)C(=O)O (stereo not given), which “activity change, negative = cytotoxic” value is on record?
**A.** 5.58%

**Q.** With O=C(CCCCCCC(=O)Nc1cccnc1)NO as the compound, how does the Potency read?
**A.** 7.43 µM (active)

**Q.** Which “activity change, negative = cytotoxic” value does the source give for O=C(NNC(=O)c1ccc(CNS(=O)(=O)c2ccc(F)c(Cl)c2)cc1)c1ccccc1 here?
**A.** 10.4%

**Q.** With CS(=O)(=O)N1CCc2c(-c3cnc(N)nc3)nc(N3CCOCC3)nc21 as the compound, how does the Potency read?
**A.** 0.209 µM (active)

**Q.** With CC(=O)OC[C@@H]1O[C@@H](n2ccc(=O)[nH]c2=O)[C@H](OC(C)=O)[C@H]1OC(C)=O as the compound, how does the “activity change, negative = cytotoxic” value read?
**A.** 1.61%

**Q.** With CCCCCCCCc1ccc(CCC(N)(CO)CO)cc1 as the compound, how does the Potency read?
**A.** 14.8 µM (active)

**Q.** With C[C@H](NC(=O)[C@@H](O)c1cc(F)cc(F)c1)C(=O)N[C@@H]1C(=O)N(C)c2ccccc2-c2ccccc21 as the compound, how does the “activity change, negative = cytotoxic” value read?
**A.** -1.28%

**Q.** For C=C1C(=CC=C2CCC[C@]3(C)[C@@H]([C@H](C)CCCC(C)(C)O)CC[C@@H]23)C[C@@H](O)C[C@@H]1O, which Potency is on record?
**A.** 13.2 µM (active)

**Q.** With CCCCOc1ccc(C(=O)Nc2ccc(F)cc2F)cc1 as the compound, how does the “activity change, negative = cytotoxic” value read?
**A.** -9.34%

**Q.** Which “activity change, negative = cytotoxic” value does the source give for NC[C@H]1O[C@H](O[C@H]2[C@@H](O)[C@@H](O[C@H]3O[C@H](CO)[C@@H](O)[C@H](N)[C@@H]3O)[C@H](N)C[C@@H]2N)[C@H](N)C[C@H]1O here?
**A.** 25.4%

**Q.** Which Potency does the source give for Nc1ncn([C@@H]2O[C@H](CO)[C@@H](O)[C@@H]2O)c(=O)n1 here?
**A.** 7.43 µM (active)

**Q.** With CC(C)(O)[C@H]1CC[C@@](C)([C@H]2[C@@H](O)C[C@@]3(C)[C@@H]4C[C@H](O[C@@H]5O[C@H](CO)[C@@H](O)[C@H](O)[C@@H]5O)[C@H]5C(C)(C)[C@@H](O[C@@H]6OC[C@@H](O)[C@H](O)[C@@H]6O)CC[C@@]56C[C@@]46CC[C@]23C)O1 as the compound, how does the “activity change, negative = cytotoxic” value read?
**A.** 21.9%

**Q.** With COc1ccc([C@@H]2CNC(=O)C2)cc1OC1CCCC1 as the compound, how does the “activity change, negative = cytotoxic” value read?
**A.** 20.1%

**Q.** For O=c1[nH]c(=O)n([C@H]2C[C@@H](O)[C@@H](CO)O2)cc1C=CBr, which “activity change, negative = cytotoxic” value is on record?
**A.** 9.09%

**Q.** For CC(C)C[C@H](NC(=O)CNC(=O)c1cc(Cl)ccc1Cl)B1OC(=O)CC(CC(=O)O)(C(=O)O)O1 (stereo not given in full), which Potency is on record?
**A.** 0.148 µM (active)

**Q.** With O=C(C=CC#Cc1cccc(NS(=O)(=O)c2ccccc2)c1)NO as the compound, how does the Potency read?
**A.** 1.66 µM (active)

**Q.** For CCc1nc(-c2cccc(C)c2)c(-c2ccnc(NC(=O)c3ccccc3)c2)s1, which Potency is on record?
**A.** 18.7 µM (active)

**Q.** With CN1C(C(=O)Nc2ccccn2)=C(O)c2sc(Cl)cc2S1(=O)=O as the compound, how does the “activity change, negative = cytotoxic” value read?
**A.** 1.02%

**Q.** Which Potency does the source give for NC(=O)Nc1sc(-c2ccc(F)cc2)cc1C(N)=O here?
**A.** 0.372 µM (active)
